High-throughput results as filed in PubChem BioAssay.
The full list was thinned out, with hits kept by preference.
VHR inh color – VHR1 phosphatase inhibitors, primary screen, biochemical, colorimetric, HTS | recombinant VHR phosphatase, colorimetric substrate read-out | inhibition, % at 20 µM | 50,000 compounds, 0.7% hits | AID 1992, 2009; in the data active = inhibition above about 60%
Target sequence (P51452 whole entry, looked up): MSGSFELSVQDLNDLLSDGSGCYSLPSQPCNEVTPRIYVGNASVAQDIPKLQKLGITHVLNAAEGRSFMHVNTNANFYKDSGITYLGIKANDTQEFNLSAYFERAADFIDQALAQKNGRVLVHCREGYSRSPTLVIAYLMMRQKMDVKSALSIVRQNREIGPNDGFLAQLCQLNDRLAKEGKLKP
Large screens that a line does not name were inactive.

O=C1NN(c2ccc(Cl)c(Cl)c2)C(=O)/C1=C/c1cccc(Br)c1	none
COC(=O)/C(=C\N(C(C)C)C(C)C)[N+](=O)[O-]	none
CC(=O)c1cccc(NC(=O)c2ccc(-c3ccc(Cl)cc3Cl)o2)c1	VHR inh color 109
CC(=O)COc1ccc2c3c(c(=O)oc2c1C)CCCC3	none
Cc1nnc(NC(=O)c2cc(C(F)(F)F)cc(C(F)(F)F)c2)s1	none
CC(=O)N(C)c1ccc(NC(=O)c2ccc(F)cc2)cc1	none
COc1ccc(C2C3=C(CC(c4ccccc4)CC3=O)Nc3ccccc3N2C(=O)C(C)C)cc1OC (stereo not given)	VHR inh color 99
Clc1ccc(N2CCN(N=Cc3ccc(Cl)c(Cl)c3)CC2)cc1	none
CCc1cc(=O)oc2cc(OCc3cccc(C)c3)ccc12	none
CN(C)CCCNC(=O)COc1ccc(Cl)cc1	none
COc1cc(/C=N\Nc2nnc(C)c(=O)[nH]2)cc([N+](=O)[O-])c1O	none
Cc1cc(Br)c(-c2ccc(/C=C3/NC(=S)NC3=O)o2)cc1C	VHR inh color 91
Cc1cc(C)c(NC(=O)C2C3C4CCC(C4)C23)c(C)c1 (stereo not given)	VHR inh color 114
CCc1ccc(C2Nc3ccccc3NC3=C2C(=O)CC(c2ccc(OC)c(OC)c2)C3)cc1 (stereo not given)	VHR inh color 115
Cc1ccc(S(=O)(=O)N2CCN(C(=O)c3cccnc3)CC2)cc1	none
O=C(NCCCN1CCOCC1)c1nn2c(C(F)(F)F)cc(-c3cccs3)nc2c1Br	none
COc1ccc(NC(=O)c2ccc(CN3CCN(Cc4ccccc4)CC3)cc2)cc1OC	none
O=C(NC(=S)Nc1ccc2oc3ccccc3c2c1)c1ccccc1	none
COc1ccc(N2C(=O)/C(=C/c3ccc(I)o3)C(=O)NC2=S)cc1	VHR inh color 92
O=C(O)C(CO)NC(=O)C(F)(F)C(F)(F)C(=O)NC(CO)C(=O)O (stereo not given)	none
COC(=O)c1c(-c2ccc(OC)c(OC)c2)csc1N	none
CN1C(=O)C(=Cc2ccc(N3CCCC3)c([N+](=O)[O-])c2)C(=O)N(C)C1=O	VHR inh color 90
O=C(N=Nc1c(O)n(CN2CCCCC2)c2ccccc12)c1ccncc1	none
COc1ccc(C2C3C(=O)N(c4ccc(Br)cc4)C(=O)C3N3CCCN23)cc1 (stereo not given)	none
CC(=O)c1ccc(NC(=O)c2ccc(-c3ccc(Cl)cc3Cl)o2)cc1	none
COc1ccc(/C(O)=C/C(=O)C(=O)NCc2ccccc2)cc1	none
CCCn1c(/C=C(/OC(=O)c2ccccc2)c2ccccc2)nc2ccccc21	none
O=C1CC(c2ccccc2F)c2cc(Br)c3ccccc3c2N1 (stereo not given)	none
COC(=O)c1c(-c2ccc(OC)cc2)csc1N	none
O=C(O)C12C3CCCC1C32c1ccccc1 (stereo not given)	none
Cc1ccc(N=C2NC(=O)/C(=C/c3cccc(O)c3)S2)cc1Cl	none
COc1ccc2c(c1OC)C(=O)OC2Nc1ccc(C)cc1 (stereo not given)	none
O=C1CSC2=NCN(c3cccc(Cl)c3)CN12	none
C=CCN1C(=O)/C(=C\c2cn(C)c3ccccc23)C(=O)NC1=S	none
COc1cc(C2CC(=O)Nc3c2cc(Br)c2ccccc32)cc(OC)c1OC (stereo not given)	none
O=C1NC(=Nc2cccc(Cl)c2Cl)S/C1=C\c1ccc(F)cc1	none
Cc1cc(C)nc(SCC(=O)Nc2ccc(Cl)c(Cl)c2)n1	none
COc1ccc(S(=O)(=O)N2CCN(C(=O)c3cccc(F)c3)CC2)cc1	none
O=C(NCc1ccccc1)c1cc2nc(-c3cccs3)cc(C(F)(F)F)n2n1	none
C=CCN1C(=O)/C(=C\c2ccc(OCC(=O)O)c(OC)c2)C(=O)NC1=S	none
COC(=O)C1=C(C)N(C)C(C)=C(C(=O)OC)C1c1cc(Br)c(OC)c(OC)c1	VHR inh color 116.2
Cc1cc2nc(-c3cccc(NC(=O)c4ccc(C)c([N+](=O)[O-])c4)c3)oc2cc1C	none
O=C(Nc1ccc(-c2ccc(Cl)cc2)cc1)c1ccco1	none
CCOCCCNc1cc(C)c(C#N)c2nc3ccccc3n12	none
CCOC(=O)c1c(-c2ccc(OC)c(OC)c2)csc1N	VHR inh color 98
Cc1cccc(C(=O)Nc2sc3c(c2C(=O)N2CCCCCC2)CCCCC3)c1	none
COc1ccc(-c2nc3cc(N)ccc3o2)cc1OC	none
CCCCc1c(C)nc(N/N=C/c2c(F)c(F)c(F)c(F)c2F)[nH]c1=O	none
COc1cc(OC)c(OC)cc1CN1CCNCC1	none
COc1cc(OC)c(OC)cc1CN1CCN(C2C3CC4CC(C3)CC2C4)CC1 (stereo not given)	none
O=C(COc1ccccc1Cl)NCc1cccnc1	none
CCOC(=O)C1=C(O)/C(=C/c2ccc(O)cc2)SC1=Nc1ccccc1	none
COc1cc(CN2CCN(C3CC4CCC3C4)CC2)cc(OC)c1OC (stereo not given)	none
CCOc1cc(/C=N/n2cnnc2)cc(Cl)c1OCCOc1cc(C)ccc1C(C)C	VHR inh color 110
